Bioassay records: PubChem BioAssay, several laboratories
Fluor 339 460 – intrinsic fluorescence of library compounds, ex339/em460 – biochemical, MLSMR library, data from DPM-DC assay, artefact control, profiling panel; compound autofluorescence, ex339/em460 nm, NADH buffer; hits give high values; 1 = no-compound wells, NADH background; fluorescence fold increase at 10 µM; AID 709; 5.5% of 65,000 active;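 active means at 10 µM, mean starting fluorescence two-fold or more over control wells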;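 further: signal is the first read of a kinetic run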
Htt clearance – compounds clearing mutant huntingtin protein | HeLa Exon1htt(103Q)mCFP, aggregate imaging; zero = plate's median compound well | inhibition, % at 1.5 µM | 0.42% of 47,000 active;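 active means inhibition of aggregate fluorescence above about 70%, also judged a hit by eye on the cell image, limit read from the data, passing the limit was not always enough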;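 further: cells exposed to compound for three days before fixation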
NADH enzymes – blocks coupling enzymes of NAD/NADH assays; coupled PK/LDH NADH assays, four targets; IC50, µM (titrated, usually from 10 µM); 0.02% of 65,000 active;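 active means single-dose screening hits from any of four coupled enzyme assays that gave an IC50 when retested across doses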;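 further: the DPM-DC format reads NADH fluorescence rather than 340 nm absorbance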
M1 antagonist – blocks the rat M1 muscarinic receptor response to acetylcholine. B-score at 10 µM. 3.4% of 64,000 active. P08482. CHO-M1 cells, Fluo-4 calcium, ACh EC80 antagonist mode; hits give low values;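 active means calcium fluorescence response, raw or row-and-column corrected B-score, differing from the plate sample mean either way at a set confidence level, mostly lower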
Target sequence (P08482 whole entry, looked up): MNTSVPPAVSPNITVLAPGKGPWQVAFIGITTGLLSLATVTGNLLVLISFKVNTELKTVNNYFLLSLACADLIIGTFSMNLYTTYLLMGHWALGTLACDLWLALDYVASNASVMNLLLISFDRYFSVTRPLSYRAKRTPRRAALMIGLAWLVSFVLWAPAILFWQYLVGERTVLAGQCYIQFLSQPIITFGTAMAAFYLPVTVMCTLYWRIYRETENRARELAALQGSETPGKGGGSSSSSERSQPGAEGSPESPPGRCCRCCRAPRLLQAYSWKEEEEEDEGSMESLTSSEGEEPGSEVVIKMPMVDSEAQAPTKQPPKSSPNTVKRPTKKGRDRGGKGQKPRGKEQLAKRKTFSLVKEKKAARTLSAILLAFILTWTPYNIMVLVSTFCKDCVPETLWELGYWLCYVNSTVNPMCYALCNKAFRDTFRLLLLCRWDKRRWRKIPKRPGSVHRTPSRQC
M1 ag – agonists of M1 muscarinic receptor; CHO-M1 cells, Fluo-4 calcium fluorescence, agonist mode; hits give high values; B-score at 10 µM; 3% of 64,000 active; AID 626;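 active means fluorescence rise, raw or as B-score row- and column-corrected plate score, outside the 99.7% band of its plate's samples, either direction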
Abs 340nm – absorbance at 340 nm; compound absorbance at 340 nm, fold over control; fold change at 10 µM; 65,000 tested, under 10 active;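 active means at 10 µM dose, initial 340 nm absorbance at least 2 fold that of control wells; inactive means change under 2 fold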;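 further: initial absorbance extrapolated from kinetic A340 decline of NADH oxidation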
Each line names hits and unclear results; the compound was inactive in the other large screens. Hits are enriched below; roughly 9.3% of the tested compounds scored in any of these assays.

CCOC(=O)c1cnc(SCC(=O)c2ccccc2)nc1N	none (no result: Htt clearance)
Cc1ccc(-c2nc3cnccn3c2Nc2ccccc2)o1	Fluor 339 460 2.12 (no result: Htt clearance)
CN(C)C=Nc1ccc2nn(-c3ccccc3)nc2c1	Fluor 339 460 2.19 (no result: Htt clearance)
CCOc1ccc2nc(NC3=NCN(Cc4ccco4)CN3)nc(C)c2c1	none (no result: Htt clearance)
CC(=O)c1c(C)nc2nonc2c1N	Fluor 339 460 2
Cc1nc(SCc2c(F)cccc2Cl)c2c(=O)n(C)c(=O)n(C)c2n1	none
COc1ccc(C2(C(=O)N3CCCC3)CCOCC2)cc1OC	none (no result: Htt clearance)
O=C(O)c1cc(Cl)c2ccccc2c1O	Fluor 339 460 3.8
CCN1CCN(C(=O)c2cc3cc4cc(OC)ccc4nc3s2)CC1	Fluor 339 460 2.8 (no result: Htt clearance)
S=C1N(c2ccccc2)C(c2cccc3ccccc23)N2CCCN12 (configuration not stated)	none (no result: Fluor 339 460, NADH enzymes, M1 antagonist, M1 ag, Abs 340nm)
CCCn1cnc2c(c1=O)c1nc3ccccc3nc1n2CCC1=CCCCC1	Fluor 339 460 2.3
O=C(Nc1ccccc1F)C1CCCN(S(=O)(=O)c2cccc3cccnc23)C1 (configuration not stated)	none
CC(NC(=O)c1cccnc1)C(c1cccs1)N1CCN(C)CC1 (configuration not stated)	none (no result: Htt clearance)
Cc1csc2ncc(C(=O)NC(C)c3ccccc3)c(=O)n12 (configuration not stated)	Fluor 339 460 2.1 (no result: Htt clearance)
CCCCCCCCS(=O)c1sc2nc3c(cc2c1N)CCCC3 (configuration not stated)	none (no result: Fluor 339 460, NADH enzymes, M1 antagonist, M1 ag, Abs 340nm)
COc1ccccc1C(=O)Nc1sc2c(c1C(=O)NCc1ccco1)CCCC2	none (no result: Fluor 339 460, NADH enzymes, M1 antagonist, M1 ag, Abs 340nm)
CCC(CC)C(=O)NCc1ccccc1Cl	none (no result: Htt clearance)
CCc1c(C)sc(NC(=O)c2cc(-c3cc(OC)ccc3OC)on2)c1C#N	Fluor 339 460 5.1 (no result: Htt clearance)
CC(=O)N(CCc1ccccc1C)Cc1cc2cc3c(cc2[nH]c1=O)OCO3	Fluor 339 460 3
O=C(NCCN1CCOCC1)NC1(C(F)(F)F)Oc2ccc(Cl)cc2O1 (configuration not stated)	none (no result: Htt clearance)
COCCCNC(=O)CCC(=O)Nc1ccc2nc(N3CCOCC3)cc(C)c2c1	Fluor 339 460 4.7
COc1ccc(N2CCN(c3ncnc4nc[nH]c34)CC2)cc1	none (no result: Htt clearance)
CNc1oc(-c2ccccc2)nc1C#N	Fluor 339 460 2.1 (no result: Htt clearance)
COc1cccc(C2C3=C(CCCC3=O)Nc3nc4ccccc4n32)c1OC (configuration not stated)	Fluor 339 460 5.02 (no result: Htt clearance)
COc1ccc2[nH]c(=O)c(CN(CCO)S(=O)(=O)c3ccc4c(c3)OCCO4)cc2c1	Fluor 339 460 2.1 (no result: Htt clearance)
O=C(O)CCc1n[nH]c(=S)[nH]c1=O	none
COc1cc(OC)c(C2C3=C(CCCC3=O)Nc3nc4ccccc4n32)cc1OC (configuration not stated)	none (no result: Htt clearance)
COc1ccc2[nH]cc(C(=O)CN3CCCC(C)C3)c2c1 (configuration not stated)	none
CN(C)Cc1nc2c(c(=O)[nH]1)C1(CCCCC1)Cc1ccccc1-2	none (no result: Htt clearance)
CCOC(=O)C(C)Sc1nc(C2CC2)cc(C(F)(F)F)c1C#N (configuration not stated)	none (no result: Fluor 339 460, NADH enzymes, M1 antagonist, M1 ag, Abs 340nm)
CCOc1ccc2[nH]c(=O)c(CN(C(=O)N3CCOCC3)C3CC3)cc2c1	Fluor 339 460 3.77 (no result: Htt clearance)
O=S(=O)(c1cccc(-c2cn3cccnc3n2)c1)N1CCOCC1	Fluor 339 460 3.77 (no result: Htt clearance)
Cc1cc(C)n(-c2nc3ccccc3[nH]c2=O)n1	Fluor 339 460 2.8
CS(=O)(=O)N(CC(=O)NCCC1=CCCCC1)C1CCCCC1	none
O=C(NCCCN1CCOCC1)c1cc(-c2ccc3c(c2)OCO3)nc2ccccc12	none (no result: Htt clearance)
CCCCOn1c(C)c(C(=O)OCC)c2c3no[n+]([O-])c3ccc21	none
COC(=O)c1ccccc1NS(=O)(=O)c1cn(C)c(=O)n(C)c1=O	none
COc1ccc(-c2cn3c(C)c(C(=O)Nc4cc(NC(C)=O)ccc4OC)sc3n2)cc1	Fluor 339 460 3.4 (no result: Htt clearance)
CCOC(=O)c1ccc(NC(=O)CN(Cc2ccc(Cl)cc2)S(C)(=O)=O)cc1	none (no result: Fluor 339 460, NADH enzymes, M1 antagonist, M1 ag, Abs 340nm)
CCC(c1nnnn1Cc1ccc(F)cc1)N(CCCO)Cc1cc2cc3c(cc2[nH]c1=O)OCO3 (configuration not stated)	Fluor 339 460 2.25 (no result: Htt clearance)
Cc1ccc(-c2nc3cnccn3c2Nc2ccc3c(c2)OCO3)o1	none (no result: Htt clearance)
Cn1c(NCCO)nc2c(c1=O)C1(CCCCC1)Cc1ccccc1-2	Fluor 339 460 2.2 (no result: Htt clearance)
COC(=O)c1sccc1NC(=S)N1CC(C)CC(C)C1 (configuration not stated)	none (no result: Fluor 339 460, NADH enzymes, M1 antagonist, M1 ag, Abs 340nm)
CCSc1nnc(NC(=O)c2cccc(OCc3c(C)noc3C)c2)s1	none (no result: Htt clearance)
N#CC1=C(O)C(c2ccccc2)n2c1nc(=O)c1ccccc12 (configuration not stated)	Fluor 339 460 5
CCn1c(SCC(=O)Nc2ccccc2C(=O)OC)nnc1-c1ccoc1C	none
Cc1ccc2[nH]c(=O)c3cc(C(=O)N(C)Cc4ccco4)sc3c2c1	Fluor 339 460 2.2 (no result: Htt clearance)
c1cncc(-c2nc3c4ccccc4nc(N4CCC(N5CCCCC5)CC4)n3n2)c1	M1 antagonist -6.7 (no result: Htt clearance)
CCOC(=O)c1cnc2sc3c(n2c1=O)CCCC3	Fluor 339 460 5
O=C(NCc1cccnc1)c1cnc2sccn2c1=O	Fluor 339 460 2.2 (no result: Htt clearance)
COCCN1CC(O)=C(c2nc3ccccc3c(=O)[nH]2)C1=N	Fluor 339 460 3.7 (no result: Htt clearance)
COc1ccc2c(c1)cc1n2CCN=C1N	Fluor 339 460 2.8 (no result: Htt clearance)
CCOC(=O)c1c(NC(=O)c2ccco2)sc2c1CCCC2	Fluor 339 460 2.1 (no result: Htt clearance, M1 antagonist, M1 ag)
O=C(c1ccc(-n2cnnn2)cc1)N1CCCCC1	none (no result: Fluor 339 460, NADH enzymes, M1 antagonist, M1 ag, Abs 340nm)
CC1(C)CC(=O)c2cnn(-c3nc4ccccc4[nH]3)c2C1	none
O=C(NCc1ccco1)c1ccccc1NS(=O)(=O)c1ccc2c(c1)OCCO2	Fluor 339 460 2.9 (no result: Htt clearance)
O=C(Nc1c(C(=O)O)[nH]c2ccccc12)NC1CCCCC1	Fluor 339 460 3.9 (no result: Htt clearance)
CC1(c2ccccn2)Nc2ccccc2-c2nc3ccccc3n21 (configuration not stated)	Fluor 339 460 3.8 (no result: Htt clearance)
O=C(Nc1ccc(Cl)c(Cl)c1)N1CCSCC1	none (no result: Fluor 339 460, NADH enzymes, M1 antagonist, M1 ag, Abs 340nm)
